According to PubChem BioAssay (Tox21):
Results filed as inconclusive are left out. The source made the active and inactive calls. Unless noted, the call rests on the fitted dose curve; in most records, active means well fitted curve in the direction sought with a large enough effect in the repeat runs; inconclusive means weak or mixed curves; inactive means no such curve, though single readings can be large; an effect the other way counts as inactive or inconclusive.

Columns and labels:
[1] = target: Acetylcholinesterase (Homo sapiens) (UniProt P22303); test: Acetylcholinesterase (AChE) small molecule antagonists: fluorescence cell-based qHTS assay (AID 1347398; calls by dose curve; further: nearly all actives have a fitted effect of over 50% in size); details: Potency: AChE activity
Chain of Acetylcholinesterase (Homo sapiens) (P22303 whole entry, looked up): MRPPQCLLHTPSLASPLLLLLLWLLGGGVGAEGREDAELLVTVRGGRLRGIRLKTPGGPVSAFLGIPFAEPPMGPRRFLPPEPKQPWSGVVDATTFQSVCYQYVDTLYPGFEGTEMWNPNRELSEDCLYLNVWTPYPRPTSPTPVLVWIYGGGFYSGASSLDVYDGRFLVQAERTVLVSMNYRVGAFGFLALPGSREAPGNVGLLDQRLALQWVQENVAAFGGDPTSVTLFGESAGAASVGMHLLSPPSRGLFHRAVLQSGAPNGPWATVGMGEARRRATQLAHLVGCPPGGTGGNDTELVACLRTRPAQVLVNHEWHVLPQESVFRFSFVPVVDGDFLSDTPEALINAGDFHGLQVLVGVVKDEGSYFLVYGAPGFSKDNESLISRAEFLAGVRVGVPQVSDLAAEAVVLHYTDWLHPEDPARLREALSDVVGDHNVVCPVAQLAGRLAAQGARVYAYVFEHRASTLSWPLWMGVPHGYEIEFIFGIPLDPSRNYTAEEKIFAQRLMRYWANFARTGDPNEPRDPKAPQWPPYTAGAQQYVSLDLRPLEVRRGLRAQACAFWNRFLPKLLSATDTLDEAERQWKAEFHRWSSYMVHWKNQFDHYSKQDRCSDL
How it was run: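 Human SH-SY5Y cells were plated overnight at 37 C, exposed to compound for 30 min at 37 C, 5% CO2, then given acetylthiocholine plus Thiolite Green for 40 min at room temperature; thiocholine fluorescence (Ex/Em 490/520 nm) reports endogenous AChE activity.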

[2] = target: Acetylcholinesterase (Homo sapiens) (UniProt P22303); test: Acetylcholinesterase (AChE) small molecule antagonists: enzyme-based qHTS assay with human liver microsomes (AID 1347399; calls by dose curve; further: nearly all actives have a fitted effect of over 60% in size); details: Potency: qHTS inhibition
How it was run: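 Recombinant human AChE (50 mU/mL in the enzyme mix) and human liver microsomes (0.25 mg/mL final) were preincubated with compound and NADPH (0.25 mg/mL final) for 30 min at 37 C. Acetylthiocholine/DTNB was then added; thiocholine was read colorimetrically after 10 min at room temperature.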

[3] = target: Cytochrome P450 2D6 (Homo sapiens) (UniProt P10635); test: Cytochrome P450 Family 2 Subfamily D Member 6 (CYP2D6) small molecule antagonists: luciferase reporter qHTS assay (AID 1671196); further: nearly all actives have a fitted effect of over 50% in size; on activity change, negative = inhibition: series mostly up to about 120 µM
Chain of Cytochrome P450 2D6 (Homo sapiens) (P10635 whole entry, looked up): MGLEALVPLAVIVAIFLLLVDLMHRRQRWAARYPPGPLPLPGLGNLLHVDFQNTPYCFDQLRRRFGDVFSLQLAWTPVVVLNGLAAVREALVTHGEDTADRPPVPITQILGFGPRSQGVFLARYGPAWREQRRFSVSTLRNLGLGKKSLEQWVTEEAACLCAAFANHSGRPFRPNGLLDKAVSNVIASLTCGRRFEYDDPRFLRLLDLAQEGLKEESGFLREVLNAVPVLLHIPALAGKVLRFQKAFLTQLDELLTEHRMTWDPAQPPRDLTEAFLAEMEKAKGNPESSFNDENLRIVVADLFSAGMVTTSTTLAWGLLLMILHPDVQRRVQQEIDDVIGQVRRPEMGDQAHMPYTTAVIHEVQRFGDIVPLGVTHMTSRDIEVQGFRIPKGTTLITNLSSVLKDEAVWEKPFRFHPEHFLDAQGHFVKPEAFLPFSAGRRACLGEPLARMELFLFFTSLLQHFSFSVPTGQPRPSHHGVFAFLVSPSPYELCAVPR
How it was run: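 Inhibition of CYP2D6 was gauged by loss of luminescence, since light produced tracks the luciferin generated from a proluciferin substrate. A 10 min room-temperature preincubation preceded 1 h NADPH-supported turnover.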

[4] = target: Cytochrome P450 2C19 (Homo sapiens) (UniProt P33261); test: Cytochrome P450 Family 2 Subfamily C Member 19 (CYP2C19) small molecule antagonists: luciferase reporter qHTS assay (AID 1671197); further: nearly all actives have a fitted effect of over 65% in size; on activity change, negative = inhibition: series mostly up to about 120 µM
Chain of Cytochrome P450 2C19 (Homo sapiens) (P33261 whole entry, looked up): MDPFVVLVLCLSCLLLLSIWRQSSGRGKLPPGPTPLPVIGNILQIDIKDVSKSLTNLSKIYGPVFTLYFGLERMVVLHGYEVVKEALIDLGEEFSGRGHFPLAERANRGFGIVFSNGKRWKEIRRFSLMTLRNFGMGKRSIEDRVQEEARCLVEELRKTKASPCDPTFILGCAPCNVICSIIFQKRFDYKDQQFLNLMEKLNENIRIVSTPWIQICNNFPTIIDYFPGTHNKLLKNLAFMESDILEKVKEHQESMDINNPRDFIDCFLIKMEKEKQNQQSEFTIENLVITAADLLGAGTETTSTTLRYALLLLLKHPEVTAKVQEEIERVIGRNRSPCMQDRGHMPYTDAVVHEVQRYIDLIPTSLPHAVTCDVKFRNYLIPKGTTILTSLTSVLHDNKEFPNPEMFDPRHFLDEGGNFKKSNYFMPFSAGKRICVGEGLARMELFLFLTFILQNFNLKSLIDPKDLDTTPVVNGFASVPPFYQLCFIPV
How it was run: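 Compounds were tested on CYP2C19 activity via proluciferin conversion to luciferin. The 37C, 1 h reaction followed NADPH addition; detection reagent stopped it.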

[5] = target: Cytochrome P450 2C9 (Homo sapiens) (UniProt P11712); test: Cytochrome P450 Family 2 Subfamily C Member 9 (CYP2C9) small molecule antagonists: luciferase reporter qHTS assay (AID 1671198); further: nearly all actives have a fitted effect of over 50% in size; on activity change, negative = inhibition: series mostly up to about 120 µM
Chain of Cytochrome P450 2C9 (Homo sapiens) (P11712 whole entry, looked up): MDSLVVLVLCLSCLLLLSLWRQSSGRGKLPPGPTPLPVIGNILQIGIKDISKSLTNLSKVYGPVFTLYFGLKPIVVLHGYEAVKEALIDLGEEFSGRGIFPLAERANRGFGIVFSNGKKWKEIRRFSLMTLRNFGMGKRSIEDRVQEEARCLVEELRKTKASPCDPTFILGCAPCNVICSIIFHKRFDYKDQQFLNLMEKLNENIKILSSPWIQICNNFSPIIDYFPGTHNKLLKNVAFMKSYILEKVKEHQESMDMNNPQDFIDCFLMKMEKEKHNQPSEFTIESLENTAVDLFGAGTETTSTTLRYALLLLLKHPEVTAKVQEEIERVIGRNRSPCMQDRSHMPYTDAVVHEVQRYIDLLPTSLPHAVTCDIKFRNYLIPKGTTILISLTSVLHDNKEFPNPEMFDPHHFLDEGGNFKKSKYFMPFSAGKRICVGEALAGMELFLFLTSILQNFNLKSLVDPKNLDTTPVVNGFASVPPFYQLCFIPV
How it was run: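 CYP2C9 activity was measured with a P450-Glo proluciferin substrate. Enzyme–substrate mix was held with compound for 10 min at room temperature, then NADPH regeneration solution was added for 1 h at 37C. Luciferin product was read as luminescence.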

[6] = target: Cytochrome P450 1A2 (Homo sapiens) (UniProt P05177); test: Cytochrome P450 Family 1 Subfamily A Member 2 (CYP1A2) small molecule antagonists: luciferase reporter qHTS assay (AID 1671199); further: nearly all actives have a fitted effect of over 50% in size; on activity change, negative = inhibition: series mostly up to about 120 µM
Chain of Cytochrome P450 1A2 (Homo sapiens) (P05177 whole entry, looked up): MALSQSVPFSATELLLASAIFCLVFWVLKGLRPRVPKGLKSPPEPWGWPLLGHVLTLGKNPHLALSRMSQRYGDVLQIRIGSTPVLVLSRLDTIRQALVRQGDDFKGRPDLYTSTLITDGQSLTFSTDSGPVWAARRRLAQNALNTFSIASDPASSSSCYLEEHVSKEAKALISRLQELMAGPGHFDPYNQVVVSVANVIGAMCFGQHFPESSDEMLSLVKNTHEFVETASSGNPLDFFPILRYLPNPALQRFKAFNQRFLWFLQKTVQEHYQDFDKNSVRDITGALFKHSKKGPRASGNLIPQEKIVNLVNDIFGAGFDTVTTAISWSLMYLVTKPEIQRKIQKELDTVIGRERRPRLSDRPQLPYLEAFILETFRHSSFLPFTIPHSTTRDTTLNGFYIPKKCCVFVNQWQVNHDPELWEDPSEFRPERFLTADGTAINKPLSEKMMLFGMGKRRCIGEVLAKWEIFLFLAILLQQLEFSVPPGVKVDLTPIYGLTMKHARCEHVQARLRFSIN
How it was run: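 Signal from luciferin formed by CYP1A2 from a proluciferin substrate is read as luminescence, expressed in relative luminescence units. Compounds sit with enzyme 10 min, NADPH-driven reaction runs 1 h, all at room temperature.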

[7] = target: Voltage-gated inwardly rectifying potassium channel KCNH2 (Homo sapiens) (UniProt Q12809); test: Human Ether-a-go-go-Related Gene (hERG) channel small molecule antagonists: fluorescence cell-based qHTS assay (AID 1671200); further: nearly all actives have a fitted effect of over 50% in size;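 on activity change, negative = inhibition: hERG-expressing U2OS cells given a thallium stimulus after FluxOR II dye loading; series mostly up to about 77 µM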
Chain of Voltage-gated inwardly rectifying potassium channel KCNH2 (Homo sapiens) (Q12809 whole entry, looked up): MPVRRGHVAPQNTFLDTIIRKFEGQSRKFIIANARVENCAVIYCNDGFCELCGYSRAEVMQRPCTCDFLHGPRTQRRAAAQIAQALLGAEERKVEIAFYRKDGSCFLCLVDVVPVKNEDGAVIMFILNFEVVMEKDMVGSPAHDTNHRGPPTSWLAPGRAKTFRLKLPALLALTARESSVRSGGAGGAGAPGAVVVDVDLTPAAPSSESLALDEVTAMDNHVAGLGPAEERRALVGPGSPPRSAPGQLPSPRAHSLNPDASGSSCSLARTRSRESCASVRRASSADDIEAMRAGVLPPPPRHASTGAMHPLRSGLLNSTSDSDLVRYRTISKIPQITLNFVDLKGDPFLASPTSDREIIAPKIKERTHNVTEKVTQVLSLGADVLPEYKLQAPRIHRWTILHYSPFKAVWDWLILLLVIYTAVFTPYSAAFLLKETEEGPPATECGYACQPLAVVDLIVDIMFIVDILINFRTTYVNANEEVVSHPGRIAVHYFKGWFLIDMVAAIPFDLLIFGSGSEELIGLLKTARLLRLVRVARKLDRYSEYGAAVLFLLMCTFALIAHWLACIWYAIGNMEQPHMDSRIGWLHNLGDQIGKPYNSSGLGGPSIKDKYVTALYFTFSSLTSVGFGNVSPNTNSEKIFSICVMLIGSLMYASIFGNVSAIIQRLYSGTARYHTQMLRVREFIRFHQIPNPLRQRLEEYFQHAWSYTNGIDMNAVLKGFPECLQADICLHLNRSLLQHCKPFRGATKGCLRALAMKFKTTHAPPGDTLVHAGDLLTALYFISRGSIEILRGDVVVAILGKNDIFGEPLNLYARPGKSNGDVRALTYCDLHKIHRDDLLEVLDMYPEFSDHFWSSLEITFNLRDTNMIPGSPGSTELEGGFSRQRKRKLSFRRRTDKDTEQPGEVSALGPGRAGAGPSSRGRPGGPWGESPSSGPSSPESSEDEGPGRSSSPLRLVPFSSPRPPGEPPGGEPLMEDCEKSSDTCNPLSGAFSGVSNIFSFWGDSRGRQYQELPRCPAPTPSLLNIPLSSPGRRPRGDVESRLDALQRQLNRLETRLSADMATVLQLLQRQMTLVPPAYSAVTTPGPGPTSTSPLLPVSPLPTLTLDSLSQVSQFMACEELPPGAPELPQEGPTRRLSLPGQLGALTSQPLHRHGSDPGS
How it was run: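 Channel function was assessed by thallium flux. Cells seeded the previous day and kept at 37 C took up FluxOR II dye over 1 h in the dark at room temperature, then sat another 10 min before stimulation.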

[8] = target: Cytochrome P450 3A4 (Homo sapiens) (UniProt P08684); test: Cytochrome P450 Family 3 Subfamily A Member 4 (CYP3A4) small molecule antagonists: luciferase reporter qHTS assay (AID 1671201); further: nearly all actives have a fitted effect of over 50% in size; on activity change, negative = inhibition: series mostly up to about 120 µM
Chain of Cytochrome P450 3A4 (Homo sapiens) (P08684 whole entry, looked up): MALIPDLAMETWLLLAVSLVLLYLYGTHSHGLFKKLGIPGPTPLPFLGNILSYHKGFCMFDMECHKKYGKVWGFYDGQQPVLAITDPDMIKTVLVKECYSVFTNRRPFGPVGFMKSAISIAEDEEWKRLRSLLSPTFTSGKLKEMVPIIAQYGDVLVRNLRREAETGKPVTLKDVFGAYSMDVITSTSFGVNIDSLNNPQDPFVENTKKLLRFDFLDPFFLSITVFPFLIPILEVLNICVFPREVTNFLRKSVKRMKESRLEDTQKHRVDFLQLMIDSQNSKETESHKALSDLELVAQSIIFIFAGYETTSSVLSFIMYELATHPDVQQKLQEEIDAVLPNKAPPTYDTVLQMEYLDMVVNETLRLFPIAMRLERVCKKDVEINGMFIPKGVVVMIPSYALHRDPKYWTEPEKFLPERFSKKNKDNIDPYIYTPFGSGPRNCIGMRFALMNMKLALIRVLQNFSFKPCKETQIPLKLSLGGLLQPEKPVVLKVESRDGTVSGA
How it was run: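 Compounds in DMSO were pin-transferred onto CYP3A4 enzyme-substrate mix and held 10 min at room temperature. NADPH regenerating solution started the reaction for 1 h; luciferin detection reagent stopped it, and luminescence was read after 20 min.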
On the % scale 0 is the no-effect control and ±100 the full control effect; potency means the concentration at half of the fitted maximal effect.

NC(=O)C(Cl)Cl
inactive: Potency [1] | Potency [2] | Potency [3] | Potency [4] | Potency [5] | Potency [6] | Potency [7] | Potency [8]

CSC(=O)c1c(C(F)F)nc(C(F)(F)F)c(C(=O)SC)c1CC(C)C
inactive: Potency [1] | Potency [2] | Potency [3]
active: Potency [4] 3.15 µM | Potency [5] 9.97 µM | Potency [6] 3.15 µM | Potency [8] 6.29 µM

CC1(C)[C@H](/C=C2\CCSC2=O)[C@@H]1C(=O)OCc1coc(Cc2ccccc2)c1
active: Potency [3] 39.9 µM | Potency [4] 2.24 µM | Potency [5] 1.26 µM | Potency [6] 22.4 µM | Potency [8] 3.99 µM
inactive: Potency [1] | Potency [2] | Potency [7]

Cc1c([N+](=O)[O-])cc2c(c1[N+](=O)[O-])C(C)(C)CC2(C)C
active: Potency [6] 8.94 µM
inactive: Potency [1] | Potency [2] | Potency [3] | Potency [8]

CCOP(=O)(OCC)Oc1cc(C)nc(C(C)C)n1
active: Potency [1] 0.714 µM | Potency [2] 25.3 µM | Potency [6] 35.8 µM
inactive: Potency [3] | Potency [7] | Potency [8]

COc1cnc(OC)n2nc(NS(=O)(=O)c3c(OCC(F)F)cccc3C(F)(F)F)nc12
inactive: Potency [1] | Potency [2] | Potency [3] | Potency [7]
active: Potency [5] 35.6 µM

CSSC
inactive: Potency [1] | Potency [2] | Potency [3] | Potency [7] | Potency [8]

CCc1cccc(C)c1N(C(=O)CCl)[C@@H](C)COC
inactive: Potency [1] | Potency [2] | Potency [3] | Potency [7]
active: Potency [5] 17.8 µM

CC(C)Br
inactive: Potency [1] | Potency [2] | Potency [3] | Potency [7] | Potency [8]
active: Potency [5] 40 µM

Clc1cc(Cl)c(-c2cc(Cl)c(Cl)cc2Cl)cc1Cl
inactive: Potency [1] | Potency [2] | Potency [3] | Potency [5] | Potency [7] | Potency [8]

O=[N+]([O-])c1ccc(Cl)c(Cl)c1Cl
active: Potency [6] 8.8 µM
inactive: Potency [1] | Potency [2] | Potency [3] | Potency [7] | Potency [8]

Clc1c(Cl)c(Cl)c(Cl)c(Cl)c1Cl
inactive: activity change, negative = inhibition [1] 3.1% [at 10.5 µM] | activity change, negative = inhibition [2] 0% [at 10.5 µM] | activity change, negative = inhibition [3] -7.24% [at 10.5 µM] | activity change, negative = inhibition [5] -2.13% [at 10.5 µM] | activity change, negative = inhibition [6] -10.9% [at 10.5 µM] | activity change, negative = inhibition [7] 10.1% [at 6.97 µM] | activity change, negative = inhibition [8] 4.21% [at 10.5 µM]

CN/C(=N\[N+](=O)[O-])NCc1cnc(Cl)s1
inactive: Potency [1] | Potency [2] | Potency [3] | Potency [5] | Potency [6] | Potency [7] | Potency [8]

CC(C)C(Br)C(=O)NC(N)=O (stereo not drawn)
inactive: Potency [1] | Potency [2] | Potency [3] | Potency [5] | Potency [6] | Potency [7] | Potency [8]

CN1[C@@H]2CC[C@H]1CC(O)C2 (stereo partly drawn)
inactive: Potency [1] | Potency [2] | Potency [3] | Potency [5] | Potency [6] | Potency [7] | Potency [8]

Cc1ccc([N+](=O)[O-])[c]2c1[O][Hg]2
active: Potency [3] 0.871 µM | Potency [6] 3.23 µM | Potency [7] 6.01 µM | Potency [8] 7.76 µM
inactive: Potency [1] | Potency [2]

C#CCC1=C(C)C(OC(=O)C2C(C=C(C)C)C2(C)C)CC1=O (stereo not drawn)
active: Potency [3] 39.7 µM | Potency [6] 25 µM | Potency [7] 43.4 µM | Potency [8] 8.88 µM
inactive: Potency [1] | Potency [2]

CC[C@H](C)[C@H]1O[C@]2(C=C[C@@H]1C)C[C@@H]1C[C@@H](C/C=C(\C)[C@@H](O[C@H]3C[C@H](OC)[C@@H](O[C@H]4C[C@H](OC)[C@@H](NC)[C@H](C)O4)[C@H](C)O3)[C@@H](C)/C=C/C=C3\CO[C@@H]4[C@H](O)C(C)=C[C@@H](C(=O)O1)[C@]34O)O2
inactive: Potency [1] | Potency [2] | Potency [7]
active: Potency [3] 63.3 µM | Potency [5] 35.6 µM | Potency [6] 35.6 µM | Potency [8] 1.59 µM

CCO/N=C(\CC)C1=C(O)CC(c2c(C)cc(C)cc2C)CC1=O (stereo not drawn)
active: Potency [3] 27.5 µM | Potency [5] 7.31 µM
inactive: Potency [1] | Potency [2] | Potency [7] | Potency [8]

CC(Cc1ccccc1)N(C)Cc1ccco1 (stereo not drawn)
active: Potency [3] 0.776 µM
inactive: Potency [1] | Potency [2] | Potency [5] | Potency [6] | Potency [7] | Potency [8]

CCCCON=O
inactive: Potency [1] | Potency [2] | Potency [3] | Potency [6] | Potency [7] | Potency [8]
